These results are taken from PubChem BioAssay AID720690 (Broad Institute, 2013).

Results with a measured potency or affinity are listed apart. Activity calls are given as the source filed them.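 The calls were made as follows: active = every repeat run showing a signal drop whose fitted half-maximal concentration is at most twice the top tested concentration; inconclusive = repeat runs disagree, or flat partial drop, or poor fit; inactive = the rest.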

The assay is described as follows: general mammalian cell viability loss – activator set, cherry-pick, cytotoxicity control for miR-122 modulator project, dose response (AID 720690). The following applies: HEK293T viability, CellTiter-Glo luminescence, 48 h; series mostly up to 26 µM.
With `CCC(=O)N1[C@H](CO)[C@@H](c2ccccc2)[C@@H]1CN(CC)C(=O)c1cccc(F)c1`, the compound was classed as inactive.
The value for `N=c1c2c(-c3ccccc3)c(-c3ccccc3)n(Cc3ccccc3)c2ncn1CCCO` was “inactive”; that for `CCC(=O)N1[C@H](CO)[C@@H](c2ccccc2)[C@@H]1CN(C(C)C)S(C)(=O)=O` was “inactive”.
The value for `C/C=C/c1ccc([C@H]2[C@H](CO)N[C@H]2CN(C)S(=O)(=O)c2ccccc2)cc1` was “inactive”; that for `CO[C@@H]1CN(C)C(=O)c2ccc(NC(=O)c3ccc(Oc4ccccc4)cc3)cc2OC[C@H](C)NC[C@H]1C` was “inactive”; that for `N#CCc1c(C#N)c(N)nc(N2CCN(S(=O)(=O)c3ccccc3)CC2)c1C#N` was “inactive”.
Consider `CCCCN(CCCC)C(=O)CN(C)S(=O)(=O)c1ccc2c(c1)n(C)c(=O)c(=O)n2C`, for which the result was inactive.
The value for `Cc1ccc(S(=O)(=O)Nc2ccc3c(c2)C(=O)N(C)[C@@H]2CC[C@H](CC(=O)NCCc4ccncc4)O[C@@H]2CO3)cc1` was “inactive”; that for `COCC(=O)Nc1ccc2c(c1)C(=O)N(C)[C@@H]1CC[C@@H](CC(=O)NC3CCCC3)O[C@@H]1CO2` was “inactive”; that for `CCCNC(=O)C[C@H]1CC[C@H]2[C@@H](COc3ccc(NC(=O)c4cc(F)cc(F)c4)cc3C(=O)N2C)O1` was “inactive”.
Take `COc1ccc(CNCCC(c2ccc(OC)cc2)c2ccccc2OC)cc1` (stereo not given): the compound was classed as inactive.
The value for `C[C@@H]1CN([C@@H](C)CO)S(=O)(=O)c2ccc(C3=CCCCC3)cc2O[C@@H]1CN(C)C(=O)Nc1ccc2c(c1)OCO2` was “inactive”; that for `CC(=O)N1[C@H](CO)[C@H](c2ccccc2)[C@@H]1CN(C(=O)c1ccc(F)cc1)C(C)C` was “inactive”.
The value for `CN1C(=O)c2cc(NC(=O)c3cccc(C(F)(F)F)c3)ccc2OC[C@H]2O[C@H](CC(=O)NCCN3CCCC3)CC[C@H]21` was “inactive”; that for `COC(=O)C[C@@H]1CC[C@@H]2[C@@H](COc3ccc(NS(=O)(=O)c4ccccc4F)cc3C(=O)N2C)O1` was “inactive”; that for `CN(C)c1ncnc2c1ncn2C1OC(CO)C(O)C1O` (stereo not given) was “inactive”.
The value for `COc1ccc(-c2ccc3c(c2)O[C@H](CN(C)C(=O)Nc2ccccc2F)[C@H](C)CN([C@@H](C)CO)S3(=O)=O)cc1` was “inactive”; that for `COCC(=O)N(C)C[C@H]1Oc2cc(C#Cc3cccnc3)ccc2S(=O)(=O)N([C@@H](C)CO)C[C@H]1C` was “inactive”; that for `CN(C[C@H]1N[C@@H](CO)[C@H]1c1ccc(-c2cccc(F)c2)cc1)C(=O)C1CCC1` was “inactive”.
Take `CN(Cc1ccccc1)C(=O)COC(=O)c1ccccc1Nc1ccccc1`: the compound was classed as inactive.
As for `CN1C(=O)c2cc(NC(=O)c3cccs3)ccc2OC[C@@H]2O[C@@H](CC(=O)NCCN3CCCCC3)CC[C@H]21`, the compound was classed as inactive.
The value for `CCCC(=O)Nc1ccc2c(c1)C(=O)N(C)[C@H]1CC[C@H](CC(=O)NCCN3CCCCC3)O[C@@H]1CO2` was “inactive”; that for `CN(C)CCCNC(=O)C[C@H]1CC[C@H]2[C@@H](COc3ccc(NC(=O)c4ccccc4F)cc3C(=O)N2C)O1` was “inactive”.
The value for `CCCNC(=O)C[C@@H]1CC[C@@H]2[C@H](COc3ccc(NC(=O)Nc4ccccc4F)cc3C(=O)N2C)O1` was “inactive”.
Regarding `CN1C[C@@H]2[C@H](c3ccccc31)[C@@H](CO)N2C(=O)Nc1ccccc1`, the result was inactive.
The value for `CCOc1ccc(CCNC(=O)C2CCN(S(=O)(=O)N3CCC(C)CC3)CC2)cc1OCC` was “inactive”.
Turning to `COCC(=O)N(C)C[C@H]1Oc2cc(-c3ccc(C#N)cc3)ccc2S(=O)(=O)N([C@@H](C)CO)C[C@H]1C`, the call was inactive.
The value for `CC(C)(C)c1cc(NCCCn2ccnc2)n2ncc(-c3ccc(Cl)cc3)c2n1` was “inactive”.
The value for `CCNC(=O)Nc1ccc2c(c1)C(=O)N(C)[C@@H]1CC[C@H](CC(=O)NCC3CC3)O[C@@H]1CO2` was “inactive”; that for `O=C(COC(=O)c1ccccc1)Nc1cc(Cl)ccc1Oc1ccccc1` was “inactive”; that for `CN1C(=O)c2cc(NC(=O)c3cccc(F)c3)ccc2OC[C@H]2O[C@H](CC(=O)O)CC[C@H]21` was “inactive”.
On to `Cc1nnsc1Sc1cccc(C(F)(F)F)c1`, for which the compound was classed as inactive.
The value for `CCCNC(=O)C[C@@H]1CC[C@@H]2[C@H](COc3ccc(NC(=O)c4cc(F)cc(F)c4)cc3C(=O)N2C)O1` was “inactive”; that for `C[C@H](CO)N1C[C@H](C)[C@H](CN(C)S(=O)(=O)c2ccc(F)cc2)Oc2ccc(NS(C)(=O)=O)cc2C1=O` was “inactive”; that for `C/C=C/c1ccc2c(c1)O[C@H](CN(C)C(=O)NCCC)[C@H](C)CN([C@@H](C)CO)S2(=O)=O` was “inactive”.
